PubChem BioAssay (NCI)
The panel holds about 83,000 compounds, 20% with a hit somewhere; the sample as a whole holds those more often.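 Growth was measured after 48 h exposure to one concentration of compound in 96-well plates. Values under 10 count as active.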 A number with no mark means an inactive call. Calls of active or inactive are those of the source.

These compounds were tested on NCI-H522 lung (assay: NCI-60 one-dose screen, 48 h (100 = growth as untreated, 0 = no growth, -100 = all killed)). Settings: 10 µM unless noted.
Work on COC(=O)C1(CC(C)=O)NC(=S)NC(=O)C1C#N (centres undefined) yielded a growth of 98.6%.
For O=Cc1ccc(Cl)c(Cl)c1, the growth was 96.5%.
With CC(=O)c1cc(O)ccc1O the growth was 100%.
With Nc1c(Br)cc(O)c2c1C(=O)c1ccccc1C2=O the growth was 54%.
Compound O=C1CSc2ccccc2N1 has a growth of 104%.
In the case of NC(=S)N/N=C/c1ccc(OC(=O)COc2ccccc2)cn1, the growth is reported as 58%.
CCOc1ccc2c(c1)c(C)cc(C)[n+]2CC showed a growth of 46.1%.
CC1=CC(=Nc2ccc(N(C)C)cc2)C=C(C)C1=O gave a growth of 94.4%.
For COc1cc(CC#N)c([N+](=O)[O-])cc1OC, the growth was 102%.
Work on CCC12OC(COc3ccccc3)CN1CCN2c1ccccc1 (centres undefined) yielded a growth of 87.6% [100 µM].
For C=CCOc1ccc(Cl)cc1Cl, the growth was 108%.
For CCc1ccccc1C(=O)N(CC)CC, the growth was 105%.
With Cc1ccc(S(=O)(=O)Oc2ccc3sc4c(CO)ccc(NCCN(C)C)c4c(=O)c3c2)cc1 the growth was -74.4% [100 µM] (active).
With CCOC(=O)c1cc(C)[nH]c(=O)c1C#N the growth was 74.4%.
CCN(CC)CCOC(=O)Nc1c(C(C)C)cccc1C(C)C was tested, and the growth was 92.8%.
N#CCCN1C(=O)CCC1C(=O)O (centres undefined) was tested, and the growth was 85%.
With NNc1ncccn1 the growth was 84.6%.
Cc1cc(=O)n(Nc2ccccc2)c(O)c1C#N gave a growth of 100%.
For CC(=O)N(C)N=Nc1ccc(C)cc1, the growth was 92.9%.
OCC1OC(n2ccc3c2ncn2ncnc32)C(O)C1O (centres undefined) was tested, and the growth was 82.7%.
CC(C)(C)[Si](C)(C)OCC1OC(n2cnc3c(N)ncnc32)CC1OS(C)(=O)=O (centres undefined) showed a growth of 99%.
In the case of c1ccc(Oc2c3ccccc3nc3ccccc23)cc1, the growth is reported as -27.4% (active).
For CN(C)c1ccc2c(N(C)C)cc(N(C)C)nc2c1, the growth was 79.3%.
CC(C)N(CCCC#N)C(C)C showed a growth of 108%.
Compound COc1ccc(-c2csc(NC(=O)Nc3nc(-c4ccc(OC)cc4)cs3)n2)cc1 has a growth of 92.5%.
Work on CCOC(OCC)C(=O)c1ccccc1 yielded a growth of 85.2%.
With CC1CC(C)S(=O)(=O)C1 (centres undefined) the growth was 97.8%.
With Clc1cccc(Cl)c1C1CSc2ccccc2N=C1c1ccccc1 (centres undefined) the growth was 63.6%.
With CCOc1ccc(C(=O)O)cc1 the growth was 101%.
With CCN(CC)CCCC(C)NC(=S)N/N=C(\C)c1ccccn1 (centres undefined) the growth was 47.2%.
C[n+]1cc2cc3c(cc2c2ccccc21)OCO3 gave a growth of 30.8%.
Cc1cccc2ccccc12 was tested, and the growth was 97.3%.
Cn1c2ccccc2c2nnc(NCCCCO)nc21 was tested, and the growth was 95.3%.
For Cc1nc(C)c(C(=O)O)cc1C(=O)O, the growth was 108%.
C/C(=N\Nc1ccc([N+](=O)[O-])cc1[N+](=O)[O-])c1ccc(Br)cc1 showed a growth of 85.5%.
CC(=O)OC/C(C)=C\CC(C)COC(C)=O (centres undefined) gave a growth of 110%.
CCOc1ccccc1NC(=O)CCl was tested, and the growth was 56.1%.

What follows are compounds tested on A549/ATCC NSCLC in the same assay as above. Settings: 10 µM unless noted.
COC(=O)C1(CC(C)=O)NC(=S)NC(=O)C1C#N (centres undefined) gave a growth of 106%.
With O=Cc1ccc(Cl)c(Cl)c1 the growth was 102%.
CC(=O)c1cc(O)ccc1O showed a growth of 103%.
In the case of Nc1c(Br)cc(O)c2c1C(=O)c1ccccc1C2=O, the growth is reported as 96.1%.
O=C1CSc2ccccc2N1 gave a growth of 96.5%.
In the case of NC(=S)N/N=C/c1ccc(OC(=O)COc2ccccc2)cn1, the growth is reported as 107%.
For CCOc1ccc2c(c1)c(C)cc(C)[n+]2CC, the growth was 45.4%.
In the case of CC1=CC(=Nc2ccc(N(C)C)cc2)C=C(C)C1=O, the growth is reported as 77.9%.
COc1cc(CC#N)c([N+](=O)[O-])cc1OC showed a growth of 102%.
Compound CCC12OC(COc3ccccc3)CN1CCN2c1ccccc1 (centres undefined) has a growth of 94.1% [100 µM].
C=CCOc1ccc(Cl)cc1Cl was tested, and the growth was 109%.
For CCc1ccccc1C(=O)N(CC)CC, the growth was 97.1%.
Cc1ccc(S(=O)(=O)Oc2ccc3sc4c(CO)ccc(NCCN(C)C)c4c(=O)c3c2)cc1 was tested, and the growth was -70.9% [100 µM] (active).
For CCOC(=O)c1cc(C)[nH]c(=O)c1C#N, the growth was 98.5%.
CCN(CC)CCOC(=O)Nc1c(C(C)C)cccc1C(C)C was tested, and the growth was 95.3%.
N#CCCN1C(=O)CCC1C(=O)O (centres undefined) showed a growth of 103%.
Work on NNc1ncccn1 yielded a growth of 97.1%.
In the case of Cc1cc(=O)n(Nc2ccccc2)c(O)c1C#N, the growth is reported as 106%.
Work on CC(=O)N(C)N=Nc1ccc(C)cc1 yielded a growth of 113%.
OCC1OC(n2ccc3c2ncn2ncnc32)C(O)C1O (centres undefined) was tested, and the growth was 50.6%.
CC(C)(C)[Si](C)(C)OCC1OC(n2cnc3c(N)ncnc32)CC1OS(C)(=O)=O (centres undefined) showed a growth of 99.4%.
Compound c1ccc(Oc2c3ccccc3nc3ccccc23)cc1 has a growth of 34.1%.
CN(C)c1ccc2c(N(C)C)cc(N(C)C)nc2c1 was tested, and the growth was 98.5%.
For CC(C)N(CCCC#N)C(C)C, the growth was 93.9%.
COc1ccc(-c2csc(NC(=O)Nc3nc(-c4ccc(OC)cc4)cs3)n2)cc1 was tested, and the growth was 81.3%.
For CCOC(OCC)C(=O)c1ccccc1, the growth was 90.2%.
CC1CC(C)S(=O)(=O)C1 (centres undefined) was tested, and the growth was 92.6%.
Clc1cccc(Cl)c1C1CSc2ccccc2N=C1c1ccccc1 (centres undefined) showed a growth of 73.8%.
For CCOc1ccc(C(=O)O)cc1, the growth was 108%.
Compound CCN(CC)CCCC(C)NC(=S)N/N=C(\C)c1ccccn1 (centres undefined) has a growth of 48.9%.
C[n+]1cc2cc3c(cc2c2ccccc21)OCO3 gave a growth of 15.1%.
For Cc1cccc2ccccc12, the growth was 96.9%.
Compound Cn1c2ccccc2c2nnc(NCCCCO)nc21 has a growth of 92.6%.
With Cc1nc(C)c(C(=O)O)cc1C(=O)O the growth was 116%.
In the case of C/C(=N\Nc1ccc([N+](=O)[O-])cc1[N+](=O)[O-])c1ccc(Br)cc1, the growth is reported as 84.8%.
For CC(=O)OC/C(C)=C\CC(C)COC(C)=O (centres undefined), the growth was 106%.
Work on CCOc1ccccc1NC(=O)CCl yielded a growth of 100%.
